Shown are actives, neighbours in structure and some others; about 2.3% of the full set was active somewhere.
CHRM1 antagonist: antagonists of human M1 muscarinic receptor. P11229. AID 588852. CHO-K1 hM1, Fluo-8 calcium fluorescence, ACh EC80 antagonist. inhibition, % at 3 µM. actives 1.3% (n = 360,000);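 active means percent inhibition above its own plate's cutoff, namely the mean of that plate's compound wells plus 3 SD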;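 further: peak over basal fluorescence ratio during 140 s after agonist addition; 0% = ACh EC80 plus DMSO and 100% = DMSO alone without agonist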
Target sequence (P11229 whole entry, looked up): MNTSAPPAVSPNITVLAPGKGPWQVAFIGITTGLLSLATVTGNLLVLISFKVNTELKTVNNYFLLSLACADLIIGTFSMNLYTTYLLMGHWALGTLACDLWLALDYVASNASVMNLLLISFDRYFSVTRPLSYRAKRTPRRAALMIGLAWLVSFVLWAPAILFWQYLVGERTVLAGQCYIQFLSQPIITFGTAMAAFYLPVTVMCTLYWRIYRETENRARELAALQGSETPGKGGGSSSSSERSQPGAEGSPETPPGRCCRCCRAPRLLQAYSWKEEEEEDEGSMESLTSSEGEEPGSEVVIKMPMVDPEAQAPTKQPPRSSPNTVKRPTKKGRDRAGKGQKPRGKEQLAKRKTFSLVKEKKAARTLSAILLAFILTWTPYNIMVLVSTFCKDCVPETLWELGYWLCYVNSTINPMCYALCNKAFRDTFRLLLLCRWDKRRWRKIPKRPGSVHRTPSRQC
CHO-K1 Ca PAM: nonselective activator or artifact in parental CHO-K1 calcium assay; ATP EC20, Fluo-8 calcium fluorescence; 0% at ATP EC20, 100% at ATP max; activation, % at 3 µM; actives 0.02% (n = 360,000);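 active means activation above the run cutoff, the mean activation of all test compounds plus 3 SD, cut at about 40% in these data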;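 further: peak over basal fluorescence ratio in a 140 s read after ATP addition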
M1 ag: activates human CHRM1 receptor; CHO-K1 hM1, Fluo-8 calcium fluorescence, agonist mode; 0% DMSO, 100% acetylcholine EC100; activation, % at 3 µM; P11229; actives 0.33% (n = 360,000);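 active means activation above the run's mean compound activation plus 3 SD, cut at about 16% in these data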;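 further: peak over basal fluorescence ratio within a 140 s kinetic read after compound addition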
M1 ag parental: nonselective activator or artifact in parental CHO-K1 cells. actives 0.48% (n = 360,000). Fluo-8 calcium fluorescence; scaled to maximal ATP response, vehicle zero. AID 602248. activation, % at 3 µM; in the data active means activation above about 15%;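 further: untransfected CHO-K1 host cells lacking M1 receptor as counterscreen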
M1 PAM: human CHRM1 positive allosteric modulation; P11229; CHO-K1 hM1, Fluo-8 calcium fluorescence, ACh EC20; 0% = ACh EC20, 100% = maximal ACh; activation, % at 3 µM; actives 0.088% (n = 360,000); AID 588819; in the data active means activation above about 19%, passing the limit was not always enough
CHO-K1 Ca antag: counter-screen for M1 antagonists: effect in parental CHO-K1 cells. ATP-induced calcium, Fluo-8 fluorescence. inhibition, % at 3 µM. actives 0.6% (n = 360,000). AID 602250;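 active means inhibition above a per-plate cutoff, the plate's mean sample inhibition plus 3 SD, cut at about 24% in these data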;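 further: 0% = DMSO plus EC80 ATP and 100% = DMSO alone without ATP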
* marks the source's active call; other numbers are inactive results; x = no result given; ! = a repeat was not active.

SMILES	CHRM1 antagonist	CHO-K1 Ca PAM	M1 ag	M1 ag parental	M1 PAM	CHO-K1 Ca antag
O=C(c1cccc(Cl)c1)N1CCN(c2ccccn2)CC1	-5	-6	-3	1	-6	15
NC(=O)c1nsc(C(=O)N(c2cccc(F)c2)C(C(=O)NCC2CCCO2)c2cccs2)c1N (stereo not drawn)	9	19	-6	16*	-7	4
CCCCN(C(=O)CSc1nnc(-c2ccc(OC)cc2)n1CC)c1c(N)n(Cc2ccccc2)c(=O)[nH]c1=O	-7	-12	-6	0	-4	28*
CC1(C(=O)NCc2cccc3ccccc23)CCN1Cc1ccc2ccccc2c1 (stereo not drawn)	18	-5	-8	0	-17	-3
CCN(c1ccc(OC)cc1)S(=O)(=O)c1nnc(NC(=O)c2ccccc2Cl)s1	7	9	-2	0	-4	3
COc1ccc2[nH]c(=O)c(CN(Cc3cccs3)S(=O)(=O)c3c(C)ccc4nsnc34)cc2c1	45*	-7	1	5	-14	10
O=C1C(=C2CCCCC2)SC(=S)N1Cc1ccco1	29*	4	-6	0	-20	-2
O=C(c1cc(=O)[nH]c2ccccc12)N1CCN(S(=O)(=O)c2ccc(Cl)cc2)CC1	23	-1	-1	9	-10	-7
CCOc1ccc(S(=O)(=O)N2CCCC(C(=O)NCC3CCCO3)C2)cc1Cl (stereo not drawn)	-13	15	-2	1	12	-18
COc1ccc(N(CC(=O)NC2CCS(=O)(=O)C2)S(=O)(=O)c2ccc(Cl)c(Cl)c2)cc1 (stereo not drawn)	-14	22	-1	2	12	-9
C[C@H](CO)N1C[C@H](C)[C@@H](CN(C)C)Oc2c(NS(=O)(=O)c3cn(C)cn3)cccc2C1=O	-15	8	-1	1	9	-3
O=C(COC(=O)C1CCC1)Nc1cc(S(=O)(=O)N2CCOCC2)ccc1Cl	0	14	-1	1	1	9
Cn1c(Cc2ccccc2)nnc1SCC(=O)c1ccc(Br)s1	22*	8	-7	0	-24	-1
Cc1cccc(C)c1C(=NCCCN(C)C)c1ccccc1	79*	22	-8	1	-27	-8
Cc1cc(Br)ccc1NC(=O)CN(C)C(=O)Cn1c(=O)cnc2ccccc21	29*	-21	-6	0	-17	1
FC(F)(F)c1ccccc1Cc1c(-c2cccc(Br)c2)nc2c3ccccc3ccn12	-28	9	-1	1	3	-29
O=C(CNC(=O)c1cccs1)OCC(=O)c1ccccc1Cl	10	-12	-4	0	-12	12
CN(C)Cc1cc(C(F)(F)F)ccc1C(O)(c1ccccc1)c1ccccc1	101*	-23	-7	0	-31	8
CNC(=O)/C(C#N)=C\c1cc(C)n(-c2ccc(N3CCOCC3)cc2)c1C	5	-15	-4	3	-14	31*
CNc1ccc2ncc(-c3ccccc3C(C)=O)n2n1	-9	13	-4	1	9	-2
O=C(CCCn1c(SCC(=O)NC2CCCCC2)nc2ccccc2c1=O)NCC1CCCO1 (stereo not drawn)	-9	5	-2	0	5	6
O=C1c2ccccc2C(O)N1Cc1ccc2c(c1)OCO2 (stereo not drawn)	28*	-9	0	4	-11	15
CCN(CC)CCOC(=O)C(Cc1cccc2ccccc12)CC1CCCO1 (stereo not drawn)	45*	-8	-9	1	-25	-1
O=C(NNc1ccnc2cc(Cl)ccc12)C1CCCCC1	32*	-9	-4	12	-10	14
COCCn1cnnc1SCC(=O)Nc1cccc(S(=O)(=O)N(C)c2ccccc2)c1	-2	2	-7	14	9	11
SMILES	CHRM1 antagonist	CHO-K1 Ca PAM	M1 ag	M1 ag parental	M1 PAM	CHO-K1 Ca antag
O=C(NCc1cccs1)c1cc(-c2ccc(O)cc2)on1	-16	-4	17*	5	4	5
CC(=O)Oc1cccc(N2C(=O)c3ccc(C(=O)O)cc3C2=O)c1	4	13	-1	0	4	-5
CC(NC(=O)COC(=O)c1ccccc1O)c1ccccc1 (stereo not drawn)	-14	4	1	1	10	-2
COc1ccc(NS(=O)(=O)c2ccc(-c3cnc(C4CC4)o3)cc2)cc1OC	34	-19	2	16*	-12	23
CCOC(=O)C(Cc1ccc(NC(=O)/C(=C/c2ccccc2)NC(=O)c2ccccc2)cc1)N1C(=O)c2ccccc2C1=O (stereo not drawn)	15	-13	-1	3	-3	9
COC(C(=O)Nc1ccnn1C1CCN(Cc2ccccn2)CC1)c1ccccc1 (stereo not drawn)	0	5	-1	0	9	2
COc1ccc(-c2cc(-c3nc4ccccn4c3NCc3ccccc3)ccc2OC)cc1	87*	-22	4	11	-32	52*
Cc1ncc(CO)c2cc(S(=O)(=O)c3ccc(F)cc3)c(=O)oc12	23*	5	-1	0	-13	-13
O=C(Nc1ccccc1)Nc1cc(OCC(F)(F)F)cc(OCC(F)(F)F)c1	25*	-12	-1	13	-21	32*
CCC(CC)C(=O)Nc1ccc(Sc2ccc([N+](=O)[O-])cc2)cc1	35*	-12	-7	10	-27	-8
CC1CCCCN1C(=O)c1ccc(Br)o1 (stereo not drawn)	-14	17	-6	1	7	-11
Cc1cc(F)ccc1C(O)c1ncc(-c2cccc(OCc3ccccc3)c2)[nH]1 (stereo not drawn)	10	2	-2	1	-8	-8
COc1ccc(CCC(C)NC2C3CC4CC(C3)CC2C4)cc1 (stereo not drawn)	99*	-4	-7	1	-22	4
COc1ccc(C(CNC(=O)c2ccc(NS(=O)(=O)c3ccc(F)c(C)c3)cc2)N2CCCC2)cc1 (stereo not drawn)	73*	17	-8	1	-29	-7
Nc1nonc1-n1nnc(C(=O)N/N=C/c2ccoc2)c1-c1ccccc1	-1	12	16*	6	5	-10
CC1(C)Cc2c(sc3nc[nH]c(=O)c23)CO1	7	-19	-3	0	-9	26*
CC(=O)N1CCN(C(=O)c2ccc(OC3CCN(CCc4ccccc4)CC3)cc2)CC1	37*	-14	-6	0	-14	7

Bioassay records: PubChem, The Scripps Research Institute Molecular Screening Center
